Assay [1] relates to HaCat. Nature of the assay: Cytotoxic Profiling of Annotated Libraries Using Quantitative High-Throughput Screening (AID 1296008). Also: potency is read from the fitted curve at half-maximal effect. As to max response: % is scaled to controls: 0 for no effect and ±100 for the full control effect. The conditions noted are these: Five cell lines viability, CellTiter-Glo ATP luminescence, 48-72 h; max response: hits give low values. The method, boiled down:
(§1)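 Cells exposed to compounds for 48 or 72 hr at 37 degrees Celsius. Viability read as ATP-coupled luminescence with CellTiter-Glo after 10 min at room temperature.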
(In general: ATP-based viability assays read luminescence as a measure of living cells.)

In a further assay the test system is KB-3-1. The description is as above. The following applies: Five cell lines viability, CellTiter-Glo ATP luminescence, 48-72 h; max response: hits give low values. A digest of the protocol:
as §1

Assay [2] has as its system HACAT. Nature of the assay: qHTS assay to identify novel small-molecules to repurpose for Merkel cell carcinoma treatment (AID 1296009). The conditions noted are these: MCC and control cell lines, CellTiter-Glo viability, 72 h; series mostly up to 44.8 µM. The method, boiled down: (§2)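 Cells were treated for 72 hr at 37 degree celsius with compounds in 8- or 11-point dose response. Viability was read by CellTiter-Glo luminescence, normalized to no-cell (cytotoxicity) and DMSO controls.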

Assay [3] has as its system NIH3T3. Kind of assay: Cytotoxic Profiling of Annotated Libraries Using Quantitative High-Throughput Screening (AID 1296008). Also: potency is read from the fitted curve at half-maximal effect. As to max response: % is scaled to controls: 0 for no effect and ±100 for the full control effect. The following applies: Five cell lines viability, CellTiter-Glo ATP luminescence, 48-72 h; max response: hits give low values. The method, boiled down:
as §1

Assay [4] concerns NIH3T3. Nature of the assay: qHTS assay to identify novel small-molecules to repurpose for Merkel cell carcinoma treatment (AID 1296009). The conditions noted are these: MCC and control cell lines, CellTiter-Glo viability, 72 h; at 44.8 µM (top of the series) unless noted. The method, boiled down:
as §2

Inconclusive results are not listed. Values without a mark were called inactive. Activity calls are given as the source filed them. Calls follow the shape of the dose curve; as a rule, active = well fitted inhibition curve with a large enough effect; inconclusive = small, poorly fitted or top-dose-only effect; inactive = flat fitted curve, though single readings scatter.
Also: nearly all actives have a fitted effect of over 60% in size.

On to `CC(C)CCC[C@@H](C)[C@H]1CC[C@H]2[C@@H]3CC(=O)[C@H]4C[C@@H](O)CC[C@]4(C)[C@H]3CC[C@]12C`, for which, in the assay with HaCat [1], the compound was called inactive. For the same compound, the max response in the assay on KB-3-1 is -11.4%. In the assay on HACAT [2], the Potency result is “inactive”.

`CCC1=CC2CN(C1)Cc1c([nH]c3ccccc13)[C@@](C(=O)OC)(c1cc3c(cc1OC)N(C)[C@H]1[C@@](O)(C(=O)OC)[C@H](OC(C)=O)[C@]4(CC)C=CCN5CC[C@]31[C@@H]54)C2` (some centres undefined): the compound was classed as inactive in the assay with HaCat [1]. For the same compound, the Potency in the assay on KB-3-1 was 35.5 nM (active). Moreover, the Potency result in the assay on HACAT [2] is “inactive”.

On to `Cn1nnc(-c2ccc(-c3ccc(N4C[C@H](CO)OC4=O)cc3F)cn2)n1`, for which the max response was -5.65% in the assay with HaCat [1] and -14% in the assay on KB-3-1. Besides, the result with NIH3T3 [3] and in the assay with NIH3T3 [4] was inactive.

As to `C[C@@H]1O[C@@H](O[C@H]2[C@H](OC(=O)[C@]34CCC(C)(C)C[C@H]3C3=CCC5[C@@]6(C)C[C@H](O)[C@H](O[C@@H]7O[C@H](CO)[C@@H](O)[C@H](O)[C@H]7O)[C@@](C)(CO)C6[C@H](O)C[C@@]5(C)[C@]3(C)CC4)OC[C@H](O)[C@@H]2O)[C@H](O)[C@H](O)[C@H]1O[C@@H]1OC[C@@H](O)[C@H](O[C@@H]2OC[C@](O)(CO)[C@H]2O)[C@H]1O` (some centres undefined), the max response in the assay with HaCat [1] is -1.17%; in the assay on KB-3-1 it was 3.08%. In addition, the compound was called inactive in the assay on NIH3T3 [3]. Further, the outcome in the assay with NIH3T3 [4] is “inactive [at 9.27 µM]”.

These data come from PubChem BioAssay (NCATS).
